HT1080NT lethal: kills 2HG-producing HT-1080-NT fibrosarcoma cells. HT-1080-NT fibrosarcoma viability, CellTiter-Glo ATP luminescence, 48 h. Potency, µM (titrated, usually from 46.1 µM), for inactives: at the top dose activity, negative = less viability, hits mostly cytotoxic. 360,000 tested, 1.6% active. AID 686970;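 further: NT is the 2HG producing partner of a matched IDH1 knockdown line; potency means the concentration at half of the fitted maximal effect; 0% = DMSO-treated cells and -100% = media-only wells without cells; nearly all actives have a fitted effect of over 55% in size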
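750 cells/well, RPMI + 5% FBS; 2 h settle, compound pin-transfer, 48 h at 37 degrees C. CellTiter-Glo 10 min RT, luminescence. Normalized to DMSO and media-only wells.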
DT40 TDP1 no CPT: qHTS for Inhibitors of human tyrosyl-DNA phosphodiesterase 1 (TDP1): qHTS in cells in absence of CPT. DT40 Tdp1-/- hTDP1 cells, no CPT, ATP luminescence, 48 h. Potency, µM (top dose mostly 46.2 µM), for the others: top-dose activity change, negative = growth inhibition, usual class: inhibitors. 420,000 tested, 15% active; further: potency means the concentration at half of the fitted maximal effect; nearly all actives have a fitted effect of over 55% in size
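Luminescent ATP content (CellTiter-Glo) served as the growth readout. Knockout chicken DT40 cells expressing human TDP1 were exposed to compounds without camptothecin for a minimum 48 hr at 37 °C.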
uPA generation: cell surface uPA generation inhibition; cell surface uPA generation assay, qHTS; Potency, µM (series often up to 38.3 µM), for the others: at the top dose activity change, negative = inhibition, hits mostly inhibitors; 330,000 tested, 0.31% active; active means well fitted inhibition curve with a large enough effect; inconclusive means small, poorly fitted or top-dose-only effect; inactive means no such curve, though single readings can be large or run the other way; tested in mouse RAW 264.7 cells; further: potency means the concentration at half of the fitted maximal effect; nearly all actives have a fitted effect of over 55% in size
IL1B secr inh: inhibitors of inflammasome signaling (IL-1 beta secretion); THP-1 LPS/ATP IL-1B secretion, AlphaLISA, 16 h; stronger effect = lower value; activity change, % at 57.5 µM; 360,000 tested, 4.7% active; AID 743279; in the data active means activity change below about -50%; inconclusive means mostly about -30% to -49%
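THP-1 cells pretreated 1 hr with compounds (up to 57.5 uM final), then stimulated with LPS (250 ng/mL final) plus ATP (1.25 mM final); secreted IL-1B measured by AlphaLISA after 16 hr, decreased signal indicating inhibition.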
HT1080 IDH1KD tx: HT-1080 IDH1 knockdown cell toxicity (counter line). HT-1080 IDH1 knockdown viability, ATP luminescence, 48 h. Potency, µM (highest dose often 46.1 µM), without a hit: top-dose activity, negative = toxicity, actives largely listed as cytotoxic. 360,000 tested, 2% active. AID 686971;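 further: potency means the concentration at half of the fitted maximal effect; 0% = DMSO wells and -100% = cell-free medium wells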
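IDH1KD HT-1080 cells, 750/well, RPMI + 5% FBS; compound pinned after 2 h settling; 48 h, 37 °C; CellTiter-Glo luminescence; % activity normalised to DMSO and no-cell wells; curves fitted, classed by r2 and efficacy.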
DT40 TDP1 CPT: DT40-hTDP1 cell growth loss with CPT | 420,000 tested, 12% active | chicken DT40 Tdp1-/-;hTDP1 cells + 20 nM CPT, ATP luminescence, 48 h | Potency, µM (top dose mostly 46.2 µM), without a hit: top-dose activity change, negative = growth inhibition, actives largely listed as inhibitors | AID 686979; further: potency means the concentration at half of the fitted maximal effect; nearly all actives have a fitted effect of over 55% in size
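Chicken DT40 Tdp1-/- cells stably complemented with human TDP1 were seeded at 400 cells/well in medium containing 20 nM camptothecin, exposed to pin-transferred compounds, and grown at 37 °C for at least 48 hr. Viability was read as ATP luminescence.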
An asterisk follows results filed as active; ? = inconclusive; . = no result shown; [ ] = another dose, or the depositor's remark. Compounds with a hit are over-represented: about 19% of the library has one in this group of screens. Unless noted, the call rests on the fitted dose curve; in most records, active means well fitted curve in the direction sought with a large enough effect; inconclusive means small, poorly fitted or top-dose-only effect, or another doubt; inactive means no such curve, though single readings can be large; an effect the other way counts as inactive or inconclusive. Unless noted, on the % scale 0 is the no-effect control and ±100 the full control effect.

SMILES	HT1080NT lethal	DT40 TDP1 no CPT	uPA generation	IL1B secr inh	HT1080 IDH1KD tx	DT40 TDP1 CPT
CC(C)N1C(=O)C(O)(c2c[nH]c3ccccc23)c2ccccc21 (configuration not stated)	.	?	.	.	.	-21.7%
CCOC(=O)[C@]12CCCC=C1N(Cc1ccc(Cl)cc1Cl)C(=O)[C@H](CC(=O)NCc1cccc3ccccc13)C2	-21.8%	16.4µM*	.	?	-19.9%	25.9µM*
Cc1ccn2c(=O)c(C(=O)NCCc3ccc(S(N)(=O)=O)cc3)c(O)nc2c1	.	-12.9%	.	.	.	-11.1%
O=C(CC1C(=O)N(c2ccc(Cl)cc2)C(=S)N1CCc1ccncc1)Nc1ccc(F)cc1 (configuration not stated)	?	?	-16.9%	-62.5*	?	?
COCCCNC(=O)c1ccc2c(c1)ncn2-c1ccc(C)cc1C	1.7%	-25.6%	5.7%	7.2	-0.2%	?
CCCCCCn1cnc2c(oc3nc4c(cc32)CCCC4)c1=O	-2.6%	-28.6%	-9.1%	-29.4	2.4%	23.1µM*
CCCCC(c1nnnn1CC1CCCO1)N1CCN(c2cccc(C)c2C)CC1 (configuration not stated)	-15.7%	16.4µM*	4.5%	-21.7	-15.8%	?
CCOC(=O)c1c(C)n(C)c2ccc(OC(C)=O)cc12	7.5%	-15.2%	-2.3%	-14.5	1.2%	-10.0%
COc1ccc(-c2nc3ccccc3s2)cc1NC(=O)c1cc(OC)c(OC)c(OC)c1	.	-24.7%	.	.	.	?
CC(=O)c1ccc(N2CCN(C(=O)c3cccs3)CC2)c(F)c1	4.1%	?	-11.4%	-12.4	4.1%	?
O=C(NCCCN1CCOCC1)c1cc(-c2ccc(Cl)c(Cl)c2)on1	-5.7%	16.4µM*	2.2%	-12.2	1.7%	?
COc1ccc(OC)c(NC(=O)c2ccc(CSc3nnc(C)s3)cc2)c1	14.6%	?	2.8%	-59.8*	-1.8%	-7.0%
Cc1cc(O)ccc1Nc1nc2ccccc2nc1Nc1ccc(O)cc1C	1.0%	5.17µM*	-3.6%	-7.3	-8.3%	8.2µM*
Cc1ccc(-c2nnc(N3CC(C)OC(C)C3)c3ccccc23)cc1 (configuration not stated)	2.4%	16.4µM*	3.6%	-74.7*	0.6%	29.1µM*
Fc1ccccc1NC(=S)Nc1ccc(CN2CCOCC2)cc1	-2.5%	0.4%	1.7%	23.6	-6.1%	4.5%
COc1ccc(NC(C)C(=O)Nc2cccc(S(=O)(=O)N3CCOCC3)c2)cc1OC (configuration not stated)	-5.7%	8.2µM*	?	?	-12.0%	9.2µM*
COC(=O)c1ccc(NC(=O)CC2C(=O)N(c3ccc(F)cc3)C(=O)N2Cc2ccc(OC)cc2)cc1 (configuration not stated)	.	18.4µM*	.	.	.	?
CC(NC(=O)C(=O)Nc1c2c(nn1-c1ccccc1)CSC2)c1ccccc1 (configuration not stated)	.	20.6µM*	.	.	.	14.6µM*
C/C=C1\COC(C(=O)NCCN2CCCC2)(C(F)(F)F)C=C1C=C1CCCCC1 (configuration not stated)	-9.1%	20.6µM*	-17.4%	-77.5*	-13.2%	18.4µM*
CCc1ccc(O)c(CNCCNCc2cc(CC)ccc2O)c1	-29.7%	16.4µM*	?	51.9	-17.3%	23.1µM*
Cc1noc(C)c1/C=N/Nc1ccccn1	17.9%	-19.3%	3.1%	-70.5*	28.7%	-2.4%
CC1(C)OC2C[C@](O)(C(N)=O)C[C@H](O)[C@H]2O1 (some centres not stated)	.	-1.2%	.	.	.	0.0%
COc1cc(/C=N\NC(=O)c2ccc(Cl)cc2)ccc1Oc1ccc([N+](=O)[O-])cn1	-13.3%	-19.6%	-4.6%	-16.4	-13.6%	-3.6%
CCOC(=O)c1ccc2nc(CCC(=O)N[C@H](C(=O)OC)C(C)C)c(=O)n(CC)c2c1	-14.1%	5.7%	-7.0%	-16.0	-4.4%	1.2%
Cc1cccc(NC(=O)Cn2c(=O)n(CC3CCC(C(=O)NCCc4ccccc4)CC3)c(=O)c3ccccc32)c1 (configuration not stated)	.	?	.	.	.	18.4µM*
SMILES	HT1080NT lethal	DT40 TDP1 no CPT	uPA generation	IL1B secr inh	HT1080 IDH1KD tx	DT40 TDP1 CPT
CCN(C(=O)Cn1c(C(=O)OC)cc2sc(Cl)cc21)c1cccc(C)c1	.	-16.4%	.	.	.	?
OC[C@@H]1CN(Cc2cccs2)C[C@H](n2cnc3c(N4CCN(c5ccccc5)CC4)ncnc32)O1	-15.5%	?	.	5.3	?	23.1µM*
CCCCCC(O)(c1ccccc1)C(CN1CCOCC1)c1ccccc1 (configuration not stated)	3.9%	?	-21.5%	-10.5	9.2%	?
COc1cccc(-c2ncc3ccccc3c2COC(=O)c2ccc(F)cc2)c1	-1.9%	20.6µM*	16.9%	-9.9	-16.6%	?
CCCn1c(SCC(=O)Nc2nnc(CC)s2)nnc1-c1ccncc1	27.0%	-6.4%	-2.6%	10.4	7.1%	-5.9%
N#Cc1c(Nc2ccccc2C(F)(F)F)s[nH]c1=O	-24.8%	20.6µM*	-6.7%	.	?	20.6µM*
C[C@H](CO)N1C[C@H](C)[C@@H](CN(C)CC2CCCCC2)Oc2c(NC(=O)Cc3ccccc3)cccc2C1=O	-11.6%	16.4µM*	?	-70.0*	-18.9%	14.6µM*

Source: PubChem
